Screening results from PubChem BioAssay.
The list is not random: actives were taken first. Their share in the collection is about 7.4%.
NIH3T3 tox = NIH 3T3 cell cytotoxicity; Potency, µM (titrated, usually from 96.7 µM), for inactives: at the top dose activity change, negative = cytotoxicity, hits mostly inhibitors; 4.3% of 94,000 active; NIH 3T3 viability, CellTiter-Glo ATP luminescence, 48-72 h; also: nearly all actives have a fitted effect of over 55% in size
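Cytotoxicity was measured by CellTiter-Glo ATP luminescence after 48 or 72 h compound exposure at 37 °C. Mouse NIH 3T3 fibroblasts were seeded at 400 cells/well and dosed by 23 nL pin transfer.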
SNCA viab count = reduces viability of HEK-293 SNCA reporter cells. HEK-293-SNCA-luc viability, GF-AFC fluorescence, 24 h. Potency, µM (series often up to 57.1 µM), without a hit: at the highest dose activity change, negative = cytotoxicity, most hits filed as cytotoxic. AID 1671193. 0.12% of 150,000 active;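 also: 0% = DMSO-treated cells and -100% = medium-only wells without cells; nearly all actives have a fitted effect of over 30% in size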
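HEK-293-SNCA-luc cells (1500/well) plated 24 h, then exposed 24 h to a dilution series; GF-AFC added 30 min at 37C, fluorescence 405/540 nm; normalised to medium-only and DMSO wells, Hill fit.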
SNCA expr inh = SNCA gene expression inhibition; HEK-293 SNCA-luciferase knock-in, luminescence, 24 h; Potency, µM (doses to about 57.2 µM), inactives show top-dose activity change, negative = inhibition, actives largely listed as inhibitors; 0.17% of 140,000 active; AID 1671194;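 also: plate controls were DMSO cells for no effect and cell-free wells for full effect; nearly all actives have a fitted effect of over 45% in size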
HEK293 tox = kills HEK 293 cells; HEK 293 viability, ATP luminescence (CellTiter-Glo), 48-72 h; Potency, µM (top dose mostly 115 µM), without a hit: at the top dose activity change, negative = cytotoxicity, usual class: inhibitors; 6.6% of 94,000 active; AID 1345083; also: nearly all actives have a fitted effect of over 60% in size
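Viability of HEK 293 cells, plated at 250 cells/well, was judged by cellular ATP after compound treatment for 48 or 72 hr. Luminescence was imaged 10 min after CellTiter-Glo addition at room temperature.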
Luciferase inh = blocks purified firefly luciferase enzyme activity. 2.5% of 76,000 active. Potency, µM (doses to about 115 µM), hits mostly inhibitors. purified P. pyralis luciferase, luminescence, biochemical. P08659. AID 1347043; also: nearly all actives have a fitted effect of over 65% in size
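Luminescence read by CCD imager after adding enzyme (10nM final) to wells holding compound, titrated in qHTS. Substrates 10uM each D-luciferin and ATP; buffer 50mM Tris acetate pH 7.5, 10mM Mg acetate, Tween-20, BSA.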
NPR1 antag = antagonists of human natriuretic peptide receptor Npr1 | 1.6% of 76,000 active | HEK293 hNpr1 GloSensor cGMP, ANP-stimulated luminescence | P16066 | Potency, µM (highest dose often 46.3 µM), for the others: top-dose activity change, negative = inhibition, hits mostly inhibitors; calls by dose curve; also: nearly all actives have a fitted effect of over 60% in size
Target sequence (P16066 whole entry, looked up): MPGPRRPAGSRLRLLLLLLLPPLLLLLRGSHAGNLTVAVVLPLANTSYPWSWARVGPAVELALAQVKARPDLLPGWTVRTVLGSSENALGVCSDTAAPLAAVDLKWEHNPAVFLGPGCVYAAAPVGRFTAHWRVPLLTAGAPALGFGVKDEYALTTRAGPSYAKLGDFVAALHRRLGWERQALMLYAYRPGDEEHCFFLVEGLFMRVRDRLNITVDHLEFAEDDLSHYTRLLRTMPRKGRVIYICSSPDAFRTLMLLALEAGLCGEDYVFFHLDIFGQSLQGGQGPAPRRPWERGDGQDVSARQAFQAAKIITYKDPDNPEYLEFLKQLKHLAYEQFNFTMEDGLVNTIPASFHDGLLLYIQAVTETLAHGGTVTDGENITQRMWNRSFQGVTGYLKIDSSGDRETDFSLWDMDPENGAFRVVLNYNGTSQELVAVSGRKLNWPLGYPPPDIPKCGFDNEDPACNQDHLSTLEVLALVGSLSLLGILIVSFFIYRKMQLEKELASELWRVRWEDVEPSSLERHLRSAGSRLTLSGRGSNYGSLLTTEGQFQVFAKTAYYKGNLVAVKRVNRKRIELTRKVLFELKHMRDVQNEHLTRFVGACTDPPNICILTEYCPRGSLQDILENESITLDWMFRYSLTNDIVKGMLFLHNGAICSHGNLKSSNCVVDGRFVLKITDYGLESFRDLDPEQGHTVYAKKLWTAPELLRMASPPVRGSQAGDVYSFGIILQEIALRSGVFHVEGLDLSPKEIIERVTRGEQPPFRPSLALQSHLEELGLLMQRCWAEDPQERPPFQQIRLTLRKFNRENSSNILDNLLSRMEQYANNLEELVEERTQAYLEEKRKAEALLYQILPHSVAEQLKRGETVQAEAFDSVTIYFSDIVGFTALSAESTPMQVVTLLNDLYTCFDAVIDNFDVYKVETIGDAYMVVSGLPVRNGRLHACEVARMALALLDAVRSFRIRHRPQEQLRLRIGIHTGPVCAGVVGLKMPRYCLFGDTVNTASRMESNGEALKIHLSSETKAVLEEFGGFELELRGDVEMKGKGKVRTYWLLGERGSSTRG
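HEK293 cells stably expressing human Npr1 and cGMP GloSensor pGS-40F, loaded 2 h with 2% GloSensor reagent, given compound 30 min at room temperature. Luminescence read before and 20 min after 0.1 nM hNppA.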
The depositor's hits bear a star; [ ] = dose if it differs, or a comment. Unless noted, calls follow the shape of the dose curve; as a rule, active = well fitted curve in the direction sought with a large enough effect; inconclusive = small, poorly fitted or top-dose-only effect, or another doubt; inactive = no such curve, though single readings can be large; an effect the other way counts as inactive or inconclusive. Unless noted, % is scaled to controls: 0 for no effect and ±100 for the full control effect; potency is read from the fitted curve at half-maximal effect.

Screening COCC(=O)N1CCCC1C(=O)N1CCC(N2Cc3cccn3C2=O)CC1 (stereo not given) returned NIH3T3 tox -14%, SNCA viab count -14%, SNCA expr inh 4% and HEK293 tox inactive.
Screening N#Cc1ccccc1-c1cc2c(ccn2Cc2ccncc2)c(N2CCOCC2)n1 returned NIH3T3 tox inconclusive, SNCA viab count -14%[87.6 µM], SNCA expr inh -12%[87.6 µM], HEK293 tox inconclusive, Luciferase inh inactive and NPR1 antag -11%[70.6 µM].
`Cc1ccc(-c2cn3cc(C(=O)NC4CCCCC4)nc3s2)cc1` gave NIH3T3 tox -18%, SNCA viab count 4%, SNCA expr inh 41% and HEK293 tox -18%.
Screening COc1cccc(-c2ccc(CN3CCCC3C(=O)NCc3ccccc3)cc2)c1 (stereo not given) returned NIH3T3 tox 40µM*, SNCA viab count -16%, SNCA expr inh -9% and HEK293 tox 40µM*.
Screening CN(C)CCN(C)C(=O)c1cc(-c2ccccc2F)cc2c1OCCN2Cc1cccnc1 returned NIH3T3 tox inconclusive, SNCA viab count -17%, SNCA expr inh -1%, HEK293 tox 79µM*, Luciferase inh inactive and NPR1 antag -3%.
Screening Cc1ccccc1CN1Cc2nc(OCc3cccnc3)ccc2OCC1=O returned NIH3T3 tox inconclusive, SNCA viab count -13%[87.6 µM], SNCA expr inh inconclusive, HEK293 tox inconclusive, Luciferase inh inactive and NPR1 antag inconclusive.
Screening O=C(C1CCCC1)N1CC2(CCCN(Cc3c[nH]c4ccccc34)C2)Cc2ccccc21 (stereo not given) returned NIH3T3 tox 25µM*, SNCA viab count inconclusive, SNCA expr inh inconclusive and HEK293 tox 22µM*.
Screening CC(C)C(=O)N(Cc1ccccc1)S(=O)(=O)c1ccc2c(c1)oc(=O)n2C returned SNCA viab count 7% and SNCA expr inh -18%.
COc1ccc(CC(=O)N2Cc3ccccc3CC3(CCN(C)CC3)C2)cc1 was read as NIH3T3 tox -10%, SNCA viab count -2%, SNCA expr inh -28% and HEK293 tox -9%.
For O=C(NCCCc1ccccc1)c1cc(-c2cc(Cl)cc(Cl)c2)c2cccn2n1 the results were NIH3T3 tox inconclusive, SNCA viab count 11%, SNCA expr inh 14% and HEK293 tox inconclusive.
COc1ccc2c(c1)C(C(=O)Nc1ccc(C)c([S+](=O)([O-])N3CCOCC3)c1)=CC(C)(C)CO2 was read as NIH3T3 tox inconclusive and HEK293 tox -18%.
For COc1ccc(Cn2c(=O)c(C(=O)NCC(F)(F)F)nc3cccnc32)cc1 the results were NIH3T3 tox -13%, SNCA viab count 3%, SNCA expr inh -14% and HEK293 tox -16%.
COc1ccc(N2CC3CCC(C2)N3Cc2ccc(-c3cccnc3)cc2)cc1 was read as NIH3T3 tox inconclusive, SNCA viab count 1%, SNCA expr inh 6% and HEK293 tox inconclusive.
For Fc1ccccc1CC1CCN(CC2[C@H]3CNC[C@@H]23)CC1 (stereo not given in full) the results were NIH3T3 tox 35µM*, SNCA viab count 4%, SNCA expr inh 9%, HEK293 tox inconclusive, Luciferase inh inactive and NPR1 antag 4%.
`COc1ccc(CN2CCOC[C@H]2c2ncc(-c3ccc(OC)cc3)[nH]2)cc1` gave NIH3T3 tox inconclusive, SNCA viab count 3%[87.6 µM], SNCA expr inh -20%[87.6 µM], HEK293 tox 89µM*, Luciferase inh inactive and NPR1 antag -5%[70.6 µM].
CNC(=O)c1cc(C2CC2)nc2onc(C3CCN(C(=O)N(C)C)CC3)c12 was read as NIH3T3 tox 5%[138 µM] and HEK293 tox -5%[172 µM].
For COc1cccc(Nc2cccc(CN3CCC(C)(NC(C)=O)C3)c2)c1 (stereo not given) the results were NIH3T3 tox inconclusive, SNCA viab count 2%[87.6 µM], SNCA expr inh 74%[87.6 µM], HEK293 tox inconclusive, Luciferase inh 50µM* and NPR1 antag -13%[70.6 µM].
For Cc1ccccc1-c1[nH]nc2ncc(-c3ccsc3)nc12 the results were NIH3T3 tox inconclusive, SNCA viab count -23%[87.6 µM], SNCA expr inh -33%[87.6 µM], HEK293 tox 32µM*, Luciferase inh inactive and NPR1 antag -13%[70.6 µM].
NC(=O)c1cccc(CN2CCC3(Cc4ccccc4N(C(=O)C4CCCC4)C3)C2)c1 (stereo not given) was read as NIH3T3 tox -29%, SNCA viab count -16%, SNCA expr inh -16% and HEK293 tox 79µM*.
Screening COc1ccc(-c2ccc3c(c2)C(=O)N2CC[C@H](NC(=O)CCC(=O)O)[C@H]2C(=O)N3)cc1 returned NIH3T3 tox -9%, SNCA viab count -2%, SNCA expr inh 8%, HEK293 tox 2%, Luciferase inh inconclusive and NPR1 antag 3%.
For Clc1cccc(-c2cnc([C@@H]3COCCN3Cc3ccccc3)[nH]2)c1 the results were NIH3T3 tox 79µM*, SNCA viab count -8%[87.6 µM], SNCA expr inh -12%[87.6 µM], HEK293 tox 100µM*, Luciferase inh inactive and NPR1 antag inconclusive.
`Cc1ccc(-c2cn3cc(C(=O)NCc4cccc(C(F)(F)F)c4)nc3s2)cc1` gave NIH3T3 tox -13%, SNCA viab count -6%, SNCA expr inh inconclusive and HEK293 tox -11%.
For CN(Cc1ccsc1)Cc1cccc(C(F)(F)F)c1 the results were NIH3T3 tox -18%[138 µM], SNCA viab count -6%[87.6 µM], SNCA expr inh 9%[87.6 µM] and HEK293 tox -15%[172 µM].
For COc1ccc(NC(=O)c2cc(-c3ccc[nH]3)n[nH]2)c(OC)c1 the results were NIH3T3 tox -25%, SNCA viab count -2%, SNCA expr inh 60%, HEK293 tox inconclusive, Luciferase inh 20µM* and NPR1 antag -17%.
`COc1ccc(-c2cccc(C(=O)N3CCC(NC(=O)c4cccnc4)CC3)c2)nn1` gave NIH3T3 tox -4% and HEK293 tox 3%.
Screening COc1ccc(/C=C/c2ccc3c(c2)C(=O)N2CC[C@H](NC(=O)c4cnccn4)[C@H]2C(=O)N3)cc1 returned NIH3T3 tox -4%, SNCA viab count -3%, SNCA expr inh -7%, HEK293 tox -6%, Luciferase inh 7.9µM* and NPR1 antag -1%.
For O=C(NCc1cccc(C(F)(F)F)c1)C1CCCN1Cc1ccc(-c2cncnc2)cc1 (stereo not given) the results were NIH3T3 tox inconclusive, SNCA viab count -6%, SNCA expr inh -3% and HEK293 tox 50µM*.
CC1=C[C@@H](CNC(=O)c2cncnc2)[C@H](C(C)C)C[C@H]1Cc1nnc(-c2ccncc2)o1 was read as NIH3T3 tox inconclusive, SNCA viab count -10%[87.6 µM], SNCA expr inh -23%[87.6 µM], HEK293 tox 79µM*, Luciferase inh inactive and NPR1 antag -19%[70.6 µM].
